Measurements from PubChem BioAssay AID1159580 (chemical genetic matrix, 2015).
The whole screen tested about 5,500 compounds, of which about 2,000 (36%) were called active. Not shown: some 18% with an inconclusive outcome. Rule as the data show it: active = normalized growth mostly below about 0.91 (no sharp cut-off); inconclusive = no clear call, values can overlap the other calls; inactive = mostly above about 0.92. The list shows a part of the results.

Test: chemical genetic growth profiling, strain panel (AID 1159580);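 also: tested at 20 µM; growth read once vehicle control cultures reached saturation at 30 °C; 1 = growth at the plate median or of vehicle wells; lower values mean less growth of the strain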
Settings: growth OD

Measured: normalized growth

CC(=O)N[C@@H](CC(=O)O)C(=O)O
inactive: S. cerevisiae deletion strains, locus YJR043C, strain POL32, stronger effect = lower value 1.01 | S. cerevisiae deletion strains, locus YJR075W, strain HOC1, stronger effect = lower value 1.01 | S. cerevisiae deletion strains, locus YKL009W, strain mrt4, stronger effect = lower value 1.03 | S. cerevisiae deletion strains, locus YKL068W, stronger effect = lower value 1.01 | S. cerevisiae deletion strains, locus YKL085W, strain MDH1 (second series), stronger effect = lower value 1.01 | S. cerevisiae deletion strains, locus YKL085W, strain MDH1, stronger effect = lower value 1.01 | S. cerevisiae deletion strains, locus YKL160W, strain elf1, stronger effect = lower value 0.998 | S. cerevisiae deletion strains, locus YKL190W, strain CNB1, stronger effect = lower value 1.01 | S. cerevisiae deletion strains, locus YKR001C, strain vps1, stronger effect = lower value 1.01 | S. cerevisiae deletion strains, locus YKR026C, strain gcn3, stronger effect = lower value 1.01 | S. cerevisiae deletion strains, locus YKR091W, strain srl3, stronger effect = lower value 1 | S. cerevisiae deletion strains, locus YLL001W, strain dnm1, stronger effect = lower value 1.01 | S. cerevisiae deletion strains, locus YLL026W, stronger effect = lower value 1.01 | S. cerevisiae deletion strains, locus YLL041C, strain sdh2, stronger effect = lower value 1.01 | S. cerevisiae deletion strains, locus YLR027C, strain aat2, stronger effect = lower value 1.02 | S. cerevisiae deletion strains, locus YLR039C, strain RIC1, stronger effect = lower value 0.984 | S. cerevisiae deletion strains, locus YLR058C, strain SHM2, stronger effect = lower value 1.01 | S. cerevisiae deletion strains, locus YLR102C, strain apc9, stronger effect = lower value 1.01 | S. cerevisiae deletion strains, locus YLR221C, strain rsa3, stronger effect = lower value 0.974 | S. cerevisiae deletion strains, locus YLR258W, strain gsy2, stronger effect = lower value 0.997 | S. cerevisiae deletion strains, locus YLR262C, strain YPT6 (second series), stronger effect = lower value 1 | S. cerevisiae deletion strains, locus YLR262C, strain YPT6, stronger effect = lower value 1.01 | S. cerevisiae deletion strains, locus YLR268W, strain sec22, stronger effect = lower value 1.02 | S. cerevisiae deletion strains, locus YLR320W, strain mms22, stronger effect = lower value 0.992 | S. cerevisiae deletion strains, locus YLR330W, strain CHS5, stronger effect = lower value 1.01 | S. cerevisiae deletion strains, locus YLR342W, strain FKS1 (second series), stronger effect = lower value 1.01 | S. cerevisiae deletion strains, locus YLR342W, strain FKS1, stronger effect = lower value 1.01 | S. cerevisiae deletion strains, locus YLR357W, strain rsc2, stronger effect = lower value 1.01 | S. cerevisiae deletion strains, locus YLR370C, strain arc18, stronger effect = lower value 1.01 | S. cerevisiae deletion strains, locus YLR371W, strain rom2, stronger effect = lower value 1.02 | S. cerevisiae deletion strains, locus YLR384C, strain iki3, stronger effect = lower value 0.982 | S. cerevisiae deletion strains, locus YLR418C, strain cdc73, stronger effect = lower value 1.02 | S. cerevisiae deletion strains, locus YML016C, strain PPZ1, stronger effect = lower value 1.01 | S. cerevisiae deletion strains, locus YML032C, strain rad52, stronger effect = lower value 1.01 | S. cerevisiae deletion strains, locus YML120C, strain ndi1, stronger effect = lower value 1.01 | S. cerevisiae deletion strains, locus YML124C, strain tub3, stronger effect = lower value 1.02 | S. cerevisiae deletion strains, locus YMR058W, strain fet3, stronger effect = lower value 1.02 | S. cerevisiae deletion strains, locus YMR078C, strain ctf18, stronger effect = lower value 1 | S. cerevisiae deletion strains, locus YMR125W, strain sto1, stronger effect = lower value 1.01 | S. cerevisiae deletion strains, locus YMR129W, stronger effect = lower value 1 | S. cerevisiae deletion strains, locus YMR205C, strain PFK2, stronger effect = lower value 0.993 | S. cerevisiae deletion strains, locus YMR223W, strain ubp8, stronger effect = lower value 1.01 | S. cerevisiae deletion strains, locus YMR231W, strain pep5, stronger effect = lower value 1 | S. cerevisiae deletion strains, locus YMR263W, strain SAP30, stronger effect = lower value 1.01 | S. cerevisiae deletion strains, locus YMR307W, strain GAS1, stronger effect = lower value 1.03 | S. cerevisiae deletion strains, locus YNL067W, strain RPL9B, stronger effect = lower value 1.02 | S. cerevisiae deletion strains, locus YNL071W, strain lat1, stronger effect = lower value 1.01 | S. cerevisiae deletion strains, locus YNL128W, strain TEP1, stronger effect = lower value 1.02 | S. cerevisiae deletion strains, locus YNL153C, strain GIM3, stronger effect = lower value 1 | S. cerevisiae deletion strains, locus YNL209W, strain ssb2, stronger effect = lower value 1.01 | S. cerevisiae deletion strains, locus YNL233W, strain BNI4, stronger effect = lower value 1 | S. cerevisiae deletion strains, locus YNL248C, strain rpa49, stronger effect = lower value 0.91 | S. cerevisiae deletion strains, locus YNL250W, strain rad50, stronger effect = lower value 1.01 | S. cerevisiae deletion strains, locus YNL271C, strain bni1, stronger effect = lower value 1.02 | S. cerevisiae deletion strains, locus YNL298W, strain CLA4, stronger effect = lower value 1.01 | S. cerevisiae deletion strains, locus YNL307C, strain MCK1, stronger effect = lower value 1.02 | S. cerevisiae deletion strains, locus YNL322C, strain KRE1 (second series), stronger effect = lower value 0.994 | S. cerevisiae deletion strains, locus YNL322C, strain KRE1, stronger effect = lower value 1.01 | S. cerevisiae deletion strains, locus YNR049C, strain mso1, stronger effect = lower value 0.996 | S. cerevisiae deletion strains, locus YNR052C, strain pop2, stronger effect = lower value 1.01 | S. cerevisiae deletion strains, locus YOL006C, strain TOP1, stronger effect = lower value 1.04 | S. cerevisiae deletion strains, locus YOL012C, strain htz1 0.941 | S. cerevisiae deletion strains, locus YOL147C, strain pex11, stronger effect = lower value 1.01 | S. cerevisiae deletion strains, locus YOR001W, strain rrp6, stronger effect = lower value 0.988 | S. cerevisiae deletion strains, locus YOR061W, strain CKA2, stronger effect = lower value 1 | S. cerevisiae deletion strains, locus YOR069W, strain VPS5, stronger effect = lower value 1.01 | S. cerevisiae deletion strains, locus YOR070C, strain gyp1, stronger effect = lower value 1 | S. cerevisiae deletion strains, locus YOR080W, strain dia2, stronger effect = lower value 1 | S. cerevisiae deletion strains, locus YOR083W, strain WHI5, stronger effect = lower value 1 | S. cerevisiae deletion strains, locus YOR106W, strain vam3, stronger effect = lower value 1.01 | S. cerevisiae deletion strains, locus YOR136W, strain idh2, stronger effect = lower value 1.01 | S. cerevisiae deletion strains, locus YOR144C, strain elg1, stronger effect = lower value 1.02 | S. cerevisiae deletion strains, locus YOR184W, strain ser1, stronger effect = lower value 1.01 | S. cerevisiae deletion strains, locus YOR265W, strain rbl2, stronger effect = lower value 1.02 | S. cerevisiae deletion strains, locus YOR270C, strain vph1, stronger effect = lower value 1.01 | S. cerevisiae deletion strains, locus YOR290C, strain snf2, stronger effect = lower value 0.998 | S. cerevisiae deletion strains, locus YOR316C, strain cot1, stronger effect = lower value 1.01 | S. cerevisiae deletion strains, locus YPL051W, strain arl3, stronger effect = lower value 1.03 | S. cerevisiae deletion strains, locus YPL055C, strain LGE1, stronger effect = lower value 1.02 | S. cerevisiae deletion strains, locus YPL078C, strain atp4, stronger effect = lower value 1.02 | S. cerevisiae deletion strains, locus YPL106C, strain sse1, stronger effect = lower value 1.01 | S. cerevisiae deletion strains, locus YPL240C, strain hsp82, stronger effect = lower value 1.01 | S. cerevisiae deletion strains, locus YPL241C, strain CIN2, stronger effect = lower value 1.01 | S. cerevisiae deletion strains, locus YPR119W, strain clb2, stronger effect = lower value 1.02 | S. cerevisiae deletion strains, locus YPR141C, strain kar3, stronger effect = lower value 1.02 | S. cerevisiae deletion strains, locus YPR163C, strain tif3, stronger effect = lower value 1.03 | S. cerevisiae deletion strains, locus YPR167C, strain met16, stronger effect = lower value 1.01 | S. cerevisiae deletion strains, strain wtn01, stronger effect = lower value 1.01 | S. cerevisiae strains, strain wild type, stronger effect = lower value 1.01
